We go through 13 compounds from PubChem BioAssay.

Common to all, as to assay: BK channel mutant inhibitors and activators – cell-based, U2OS BacMam, thallium flux, beta subunits, selectivity assay, profiling panel (AID 1259406);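 also: initial slope of Thallos dye fluorescence rise after thallium is added; log ratio against the mean of 0.3% DMSO vehicle wells on the same plate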
One assay deals with F380Y. The settings on record: U2OS BacMam BK variants, at 30 µM.
In another assay the test system is F380Y/beta1. The settings on record: U2OS BacMam BK variants, at 30 µM.
Another assay relates to F380Y/beta2Delta. The settings on record: U2OS BacMam BK variants, at 30 µM.
A further assay relates to F380Y/beta4. As to conditions: U2OS BacMam BK variants, at 30 µM.
The target in assay [1] is Calcium-activated potassium channel subunit alpha-1 (Homo sapiens) + Leucine-rich repeat-containing protein 26 (Homo sapiens) (UniProt Q12791+Q2I0M4). The settings on record: U2OS BacMam BK variants, F380Y/Slo1WT/gamma1, at 30 µM.
Calcium-activated potassium channel subunit alpha-1 (Homo sapiens) + Leucine-rich repeat-containing protein 26 (Homo sapiens), sequence (Q2I0M4 whole entry, looked up, one chain of several): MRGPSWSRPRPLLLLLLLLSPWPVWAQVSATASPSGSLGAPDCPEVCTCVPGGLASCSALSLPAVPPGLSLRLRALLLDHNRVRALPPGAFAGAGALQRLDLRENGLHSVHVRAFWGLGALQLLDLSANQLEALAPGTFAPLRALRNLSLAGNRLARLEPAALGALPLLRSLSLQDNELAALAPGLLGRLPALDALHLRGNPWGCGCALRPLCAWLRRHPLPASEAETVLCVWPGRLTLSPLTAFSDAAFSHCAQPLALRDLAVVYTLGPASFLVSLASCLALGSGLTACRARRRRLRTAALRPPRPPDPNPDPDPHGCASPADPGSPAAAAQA
In the next assay the test system is R275C. As to conditions: U2OS BacMam BK variants, at 30 µM.
For the next assay, the system named is R275C/beta1. As to conditions: U2OS BacMam BK variants, at 30 µM.
Another assay has as its system R275C/beta2Delta. The settings on record: U2OS BacMam BK variants, at 30 µM.
For the next assay, the system named is R275C/beta4. As to conditions: U2OS BacMam BK variants, at 30 µM.
The subject of another assay is R275C/Slo1WT/beta2. As to conditions: U2OS BacMam BK variants, at 30 µM.

Structures are written as SMILES. Unmarked numbers belong to inactive results. The source made the active and inactive calls.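 The calls were made as follows: active = thallium flux through the channel raised or lowered by more than 3 SD from vehicle-only wells, actives on both sides; inactive = the rest.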

As for `Fc1ccc(CCc2ccc(F)cc2)cc1`, the log fold change Tl+ flux in the assay on F380Y is -9.9e-05; with F380Y/beta1, -0.0289; in the assay on F380Y/beta2Delta, 0.0449; in the assay with F380Y/beta4, 0.0131; in assay [1], 0.0118; in the assay on R275C it was 0.0179. For the same compound, the log fold change Tl+ flux with R275C/beta1 was 0.0162; in the assay on R275C/beta2Delta, 0.0454; in the assay with R275C/beta4, 0.0168; in the assay on R275C/Slo1WT/beta2, -0.0303.
As for `COC(=O)c1ccc(C=Cc2cccc(Cl)c2)s1`, the log fold change Tl+ flux was -0.0764 in the assay on F380Y; -0.0156 in the assay with F380Y/beta1; -0.00709 in the assay with F380Y/beta2Delta; -0.264 (active) in the assay with F380Y/beta4; -0.421 (active) in assay [1]; -0.198 (active) in the assay with R275C. The log fold change Tl+ flux in the assay with R275C/beta1 was -0.192 (active); with R275C/beta2Delta, -0.00722; in the assay with R275C/beta4, -0.0416; in the assay on R275C/Slo1WT/beta2 it was -0.104 (active).
Take `Cc1nc(-c2ccc(C(F)(F)F)cc2)sc1CO`: the log fold change Tl+ flux in the assay on F380Y was 0.0603; in the assay on F380Y/beta1 it was 0.197 (active); in the assay with F380Y/beta2Delta it was 0.0517; in the assay on F380Y/beta4, 0.104 (active); in assay [1], 0.156 (active); in the assay on R275C, 0.0174. The log fold change Tl+ flux in the assay on R275C/beta1 was 0.0853; in the assay with R275C/beta2Delta, 0.0843 (active); in the assay on R275C/beta4, 0.0953 (active); in the assay on R275C/Slo1WT/beta2, 0.00529.
Turning to `CCOC(=O)c1cc(CC)sc1NC(=O)C(Cl)(Cl)Cl`, the log fold change Tl+ flux was -0.00144 in the assay on F380Y; 0.0314 in the assay with F380Y/beta1; -0.028 in the assay on F380Y/beta2Delta; 0.0374 in the assay with F380Y/beta4; 0.0144 in assay [1]; -0.0151 with R275C. In addition, the log fold change Tl+ flux in the assay on R275C/beta1 was -0.066; with R275C/beta2Delta, 0.0214; in the assay on R275C/beta4, -0.00727; in the assay with R275C/Slo1WT/beta2 it was -0.00449.
On to `CCOC(=O)c1c[nH]n2c(=O)c3c(nc12)CCC3`, for which the log fold change Tl+ flux in the assay with F380Y was 0.0447; with F380Y/beta1 it was 0.0491; in the assay on F380Y/beta2Delta it was 0.00798; in the assay with F380Y/beta4, -0.00836; in [1] it was -0.00512; in the assay on R275C, -0.0014. For the same compound, the log fold change Tl+ flux in the assay with R275C/beta1 is 0.00358; with R275C/beta2Delta, 0.00309; in the assay on R275C/beta4, 0.0387; in the assay with R275C/Slo1WT/beta2 it was -0.0235.
With `CN(C)C=NC(=O)c1sc(S(C)(=O)=O)c2c1CCC=C2`, the log fold change Tl+ flux in the assay on F380Y is 0.147 (active); in the assay on F380Y/beta1 it was 0.036; in the assay with F380Y/beta2Delta it was -0.00643; in the assay on F380Y/beta4, 0.00437; in assay [1], -0.0666; in the assay on R275C, 0.00156. Moreover, the log fold change Tl+ flux in the assay on R275C/beta1 is -0.0344; with R275C/beta2Delta, 0.00771; in the assay with R275C/beta4, -0.00153; with R275C/Slo1WT/beta2 it was 0.0518.
Take `CSc1nc(C=Nc2cccc(Cl)c2)c(O)n1Cc1cccc(Cl)c1`: the log fold change Tl+ flux in the assay with F380Y was -0.00291; with F380Y/beta1, 0.208 (active); in the assay with F380Y/beta2Delta it was 0.0623; in the assay with F380Y/beta4 it was -0.0889; in assay [1], 0.0392; in the assay on R275C, -0.03. Moreover, the log fold change Tl+ flux in the assay on R275C/beta1 is 0.102; with R275C/beta2Delta, 0.137 (active); in the assay on R275C/beta4 it was 0.11 (active); in the assay with R275C/Slo1WT/beta2, -0.0459.
As for `Cc1ccc(I)cc1[N+](=O)[O-]`, the log fold change Tl+ flux in the assay with F380Y was 0.00211; with F380Y/beta1, -0.0212; in the assay with F380Y/beta2Delta, 0.0224; in the assay with F380Y/beta4 it was -0.0253; in [1], 0.0293; with R275C it was 0.0178. Also, the log fold change Tl+ flux in the assay with R275C/beta1 is 0.00943; in the assay on R275C/beta2Delta, -0.016; with R275C/beta4, 0.00957; in the assay with R275C/Slo1WT/beta2, -0.00671.
Turning to `Clc1ccc(-c2cnc(-c3ccc(Cl)cc3)o2)cc1`, the log fold change Tl+ flux in the assay with F380Y was 0.0159; in the assay with F380Y/beta1, -0.0226; in the assay with F380Y/beta2Delta, 0.0345; with F380Y/beta4 it was -0.00734; in assay [1] it was -0.0607; with R275C it was 0.0428. Also, the log fold change Tl+ flux in the assay on R275C/beta1 was 0.00118; in the assay on R275C/beta2Delta it was 0.0163; in the assay with R275C/beta4, 0.00237; in the assay with R275C/Slo1WT/beta2, -0.017.
Take `Nc1ccc(Cl)cc1-c1nc2ccccc2[nH]1`: the log fold change Tl+ flux with F380Y is -0.0882; in the assay with F380Y/beta1, -0.0427; in the assay on F380Y/beta2Delta it was -0.0974; in the assay with F380Y/beta4, -0.0939 (active); in [1], -0.0918; in the assay on R275C it was -0.0721. For the same compound, the log fold change Tl+ flux in the assay on R275C/beta1 was -0.112 (active); with R275C/beta2Delta it was -0.0678; in the assay with R275C/beta4, -0.0366; in the assay with R275C/Slo1WT/beta2, 0.00169.
As for `CCOC(=O)CSc1nnc(OCC)n1-c1ccccc1`, the log fold change Tl+ flux is -0.0276 in the assay on F380Y; -0.00436 with F380Y/beta1; 0.0123 with F380Y/beta2Delta; -0.00338 in the assay with F380Y/beta4; 0.0529 in [1]; -0.0234 in the assay with R275C. The log fold change Tl+ flux was 0.0181 in the assay with R275C/beta1, -0.0101 in the assay with R275C/beta2Delta, -0.0109 in the assay with R275C/beta4 and 0.0084 in the assay with R275C/Slo1WT/beta2.
Turning to `COC(=O)Cc1cccc2c(=O)c3ccccc3oc12`, the log fold change Tl+ flux is 0.00439 in the assay with F380Y; -0.00882 in the assay on F380Y/beta1; 0.0497 with F380Y/beta2Delta; 0.0357 in the assay on F380Y/beta4; 0.00575 in [1]; 0.0179 with R275C. Moreover, the log fold change Tl+ flux is -0.0476 in the assay on R275C/beta1, 0.00558 with R275C/beta2Delta, 0.00377 with R275C/beta4 and 0.049 in the assay on R275C/Slo1WT/beta2.
With `Cc1c(C)c(C)c(C(=O)c2ccccc2C(=O)NN)c(C)c1C`, the log fold change Tl+ flux in the assay on F380Y is 0.0326; in the assay with F380Y/beta1, 0.0715; in the assay on F380Y/beta2Delta, 0.00841; in the assay on F380Y/beta4, 0.0586; in assay [1] it was 0.0596; with R275C, 0.02. Moreover, the log fold change Tl+ flux with R275C/beta1 was 0.144 (active); with R275C/beta2Delta, 0.0153; in the assay with R275C/beta4 it was 0.0879 (active); in the assay on R275C/Slo1WT/beta2 it was 0.00811.
